The source of these data is PubChem BioAssay (NCATS).

Each structure is given as a SMILES string. Inconclusive results are not listed. A number with no mark means an inactive call. Calls of active or inactive are those of the source. Unless noted, calls come from the whole dose curve; as a rule, active = well fitted curve in the direction sought with a large enough effect in the repeat runs; inconclusive = weak or mixed curves; inactive = no such curve, though single readings can be large; an effect the other way counts as inactive or inconclusive.

The target of test [1] is Calcium and integrin-binding protein 1 (Homo sapiens) (UniProt Q99828). As to the kind of experiment: Primary qHTS for Identification of Calcium Integrin Binding Protein 1 (CIB1) Competitor (AID 1508620; active = well fitted curve in the direction sought with a large enough effect; an effect the other way counts as inactive or inconclusive). In a few lines: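 CIB1-GST (1 uM final) and compound incubated 15 min at room temperature before adding FITC-alphaIIb peptide tracer (100 nM final). Competition for binding read by fluorescence polarization (ex 480, em 540) after another 15 min at room temperature.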

For test [2], the target named is Cytochrome P450 2C9 (Homo sapiens) (UniProt P11712). As to the kind of experiment: Cytochrome P450 family 2 subfamily C member 9 (CYP2C9) small molecule antagonists: luciferase biochemical (cell-free) qHTS assay (AID 1645842). Note: nearly all actives have a fitted effect of over 55% in size. The method in brief: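 Luminescence, after 20 min with luciferin detection reagent, reflected CYP2C9 turnover during a 1 h NADPH-driven reaction at 37C. Enzyme-substrate mix contained 0.4% bovine serum albumin and was preincubated with compound 10 min at room temperature.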

Test [3] in a line: A High-Content qHTS Against Drug Library for the Identification of Small Molecules that Inhibit DYT1 Early Onset Primary Dystonia-Associated Cell Pathology (AID 1645839; calls by dose curve). In a few lines:
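In this high-content image screen, delE TorsinA mislocalization in inducible Flp-In 293 cells is scored as %pathology, with cell count serving as the counterscreen. Compound exposure lasts 48 h under tetracycline induction in reduced-serum medium.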
Background: In qHTS, concentration-response curves come from the screen itself.

The target of test [4] is Cytochrome P450 2D6 (Homo sapiens) (UniProt P10635). As to the kind of experiment: Cytochrome P450 family 2 subfamily D member 6 (CYP2D6) small molecule antagonists: luciferase biochemical (cell-free) qHTS assay (AID 1645840). Note: nearly all actives have a fitted effect of over 55% in size. The method in brief: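 P450-Glo luminescent screen: recombinant CYP2D6 enzyme–proluciferin substrate mix preincubated with compound 10 min at room temperature, then NADPH regeneration added for 1 h at room temperature. Detection reagent added for 20 min; luciferin light read as relative luminescence units.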

Test [5] in a line: Primary qHTS for small molecule stabilizers of the endoplasmic reticulum resident proteome: Secreted ER Calcium Modulated Protein (SERCaMP) assay (AID 1508630; active = well fitted curve in the direction sought with a large enough effect; an effect the other way counts as inactive or inconclusive). In a few lines: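 GLuc-SERCaMP-expressing SH-SY5Y cells, pretreated 16 h with compound, are challenged with thapsigargin to empty ER calcium stores; after 4 h, coelenterazine is added directly to the medium and luminescence is imaged.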

Test [6] can be described thus: Counterscreen qHTS for small molecule stabilizers of the endoplasmic reticulum resident proteome: GLuc-NoTag assay (AID 1508627; active = well fitted curve in the direction sought with a large enough effect; an effect the other way counts as inactive or inconclusive). In a few lines: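 Luminescence of Gaussia luciferase secreted into the medium (coelenterazine, 0.07x final, unlysed cells) was the read-out. Human SH-SY5Y neuroblastoma cells constitutively secreting untagged GLuc received compound for 19 h, then 100 nM thapsigargin for 4 h.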

Test [7] can be described thus: Confirmatory qHTS for small molecule stabilizers of the endoplasmic reticulum resident proteome: Secreted ER Calcium Modulated Protein (SERCaMP) assay (AID 1508628; active = well fitted curve in the direction sought with a large enough effect; an effect the other way counts as inactive or inconclusive; note: nearly all actives have a fitted effect of over 40% in size). The method in brief:
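SH-SY5Y cells stably expressing GLuc-SERCaMP, treated 16 h with compound (primary 1.53, 7.67, 38.3 uM; confirmation 11 concentrations, up to 76.6 uM), then 100 nM thapsigargin for 4 h. Secreted Gaussia luciferase in medium read by coelenterazine luminescence.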

A short description of test [8]: Cell Viability qHTS for small molecule stabilizers of the endoplasmic reticulum resident proteome (AID 1508629; active = well fitted curve in the direction sought with a large enough effect; an effect the other way counts as inactive or inconclusive;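 note: compound exposure about 46 h in total before the viability read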). Particulars: cell viability counter-screen, 100 nM thapsigargin for final 4 h.
Potency is the fitted concentration of half-maximal effect.

Chain of Cytochrome P450 2D6 (Homo sapiens) (P10635 whole entry, looked up): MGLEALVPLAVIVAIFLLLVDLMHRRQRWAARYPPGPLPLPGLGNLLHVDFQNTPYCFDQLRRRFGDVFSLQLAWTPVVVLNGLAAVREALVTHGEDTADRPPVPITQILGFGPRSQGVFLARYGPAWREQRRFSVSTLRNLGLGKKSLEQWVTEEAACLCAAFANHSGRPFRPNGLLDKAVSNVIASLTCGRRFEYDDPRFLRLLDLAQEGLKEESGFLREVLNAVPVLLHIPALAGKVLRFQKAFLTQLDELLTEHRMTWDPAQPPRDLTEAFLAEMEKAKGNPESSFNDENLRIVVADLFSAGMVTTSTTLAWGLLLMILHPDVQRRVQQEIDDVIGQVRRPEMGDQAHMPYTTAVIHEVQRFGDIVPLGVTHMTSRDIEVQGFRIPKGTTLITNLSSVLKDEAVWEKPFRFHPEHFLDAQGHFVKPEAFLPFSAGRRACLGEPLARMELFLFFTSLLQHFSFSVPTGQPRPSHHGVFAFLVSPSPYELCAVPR
Chain of Cytochrome P450 2C9 (Homo sapiens) (P11712 whole entry, looked up): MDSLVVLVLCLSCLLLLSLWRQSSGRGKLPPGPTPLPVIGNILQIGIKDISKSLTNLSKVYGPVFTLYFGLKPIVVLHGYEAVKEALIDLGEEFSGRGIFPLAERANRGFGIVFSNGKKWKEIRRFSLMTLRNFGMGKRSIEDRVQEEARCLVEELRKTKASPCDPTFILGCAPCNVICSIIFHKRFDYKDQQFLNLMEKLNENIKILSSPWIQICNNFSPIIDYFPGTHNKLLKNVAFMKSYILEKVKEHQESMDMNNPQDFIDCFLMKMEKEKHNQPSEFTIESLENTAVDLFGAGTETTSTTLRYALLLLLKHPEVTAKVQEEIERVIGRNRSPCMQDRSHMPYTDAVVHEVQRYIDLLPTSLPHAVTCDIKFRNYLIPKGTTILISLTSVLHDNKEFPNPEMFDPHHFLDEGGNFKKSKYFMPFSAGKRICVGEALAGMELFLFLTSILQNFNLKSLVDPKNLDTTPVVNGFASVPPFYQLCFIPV
Chain of Calcium and integrin-binding protein 1 (Homo sapiens) (Q99828 whole entry, looked up): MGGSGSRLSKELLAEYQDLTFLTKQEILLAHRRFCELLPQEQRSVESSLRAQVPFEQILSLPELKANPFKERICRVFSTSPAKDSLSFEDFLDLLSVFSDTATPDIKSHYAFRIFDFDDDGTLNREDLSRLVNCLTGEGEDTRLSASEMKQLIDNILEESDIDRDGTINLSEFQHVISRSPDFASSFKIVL

Regarding `CCCCCCOC(=O)NC(=N)c1ccc(NCc2nc3cc(C(=O)N(CCC(=O)OCC)c4ccccn4)ccc3n2C)cc1`, the Potency result in test [1] is “inactive”. The Potency in test [2] is 1.38 µM (active).
With `COC(=O)c1cc(Cl)ccc1NS(=O)(=O)C(F)(F)F`, the Potency result in test [3], in test [4] and in test [2] was “inactive” in each case.
On to `CO/N=C(/C(=O)N[C@@H]1C(=O)N2C(C(=O)[O-])=C(C[n+]3ccn4ncccc43)CS[C@H]12)c1nsc(N)n1`, for which the Potency result in test [3], in test [4] and in test [2] was “inactive” in each case.
As for `Cn1cc(S(C)=O)c(=O)c2ccc(F)cc21` (stereo unspecified), the Potency entry in test [1], in test [4] and in test [2] was “inactive” each time.
With `O=C(Nc1ccc(S(=O)(=O)N2CCOCC2)cc1)c1cc(Cl)ccc1NS(=O)(=O)c1ccc(Cl)s1`, the Potency entry in test [5] is “inactive”. Moreover, the figures for the Potency in test [4] and in test [2] were 15.5 µM (active) and 0.0436 µM (active), respectively.
As for `CCCCCCCCCCCC[N+](C)(C)Cc1ccccc1`, the Potency entry in test [5] was “inactive”. The figures for the Potency in test [4] and in test [2] were 0.195 µM (active) and 15.5 µM (active), respectively.
On to `Cc1c(C)c2c(c(C)c1OC(=O)CCC(=O)OCCO)CC[C@@](C)(CCC[C@H](C)CCC[C@H](C)CCCC(C)C)O2`, for which the Potency entry in test [5] was “inactive”. For the same molecule, the figures for the Potency in test [3] and in test [4] were 5.62 µM (active) and 12.3 µM (active), respectively.
On to `Nc1ccc(O)cc1`, for which the Potency entry in test [3] is “inactive”. Also, the Potency in test [4] was 6.17 µM (active); in test [2] it was 15.5 µM (active).
Take `C[C@@H](C1=C(CCN(C)C)Cc2ccccc21)c1ccccn1`: the Potency result in test [1] and in test [2] was “inactive” throughout. In test [4], the Potency was 11 µM (active).
Take `Oc1ccccc1`: the Potency result in test [3] and in test [2] was “inactive” throughout.
As for `NCC(=O)O`, the Potency result in test [3] was “inactive”.
With `O=C(O)CCCC[P+](c1ccccc1)(c1ccccc1)c1ccccc1`, the Potency result in test [5], in test [3], in test [4] and in test [2] was “inactive” throughout.
On to `CCCCCCCC(=O)[O-].CCCCCCCC(=O)[O-].[Zn+2]`, for which the Potency entry in test [5], in test [3] and in test [2] was “inactive” in each case.
On to `Oc1ccc(CCNCCCCCCNCCc2ccccc2)cc1O`, for which the Potency result in test [1] and in test [2] was “inactive” throughout. Besides, the Potency in test [4] is 24.5 µM (active).
For the molecule `CN1CCC(N(Cc2cccs2)c2ccccc2)CC1`, the Potency result in test [6] and in test [2] was “inactive” each time. Moreover, the Potency was 31.6 µM (active) in test [7] and 0.49 µM (active) in test [4].
In the case of `Cc1cc2nc3ccc(=[N+](C)C)cc-3sc2cc1N`, the Potency is 35.5 µM (active) in test [6]; 7.94 µM (active) in test [8]; 7.08 µM (active) in test [3]; 0.431 µM (active) in test [4]; 1.08 µM (active) in test [2].
For the molecule `OCCCc1ccccc1`, the Potency result in test [5], in test [3], in test [4] and in test [2] was “inactive” throughout.
As for `Nc1cccc2c(N)cccc12`, in test [7], the Potency entry was “inactive”. Further, the Potency is 2.99 µM (active) in test [4] and 18.9 µM (active) in test [2].
Consider `CC(C)C(C)(C)C(C)(C)C(C)(C)S`, for which the Potency entry in test [3] and in test [4] was “inactive” each time.
As for `O=[N+]([O-])c1ccc(O)c2ncccc12`, the Potency in test [8] was 7.94 µM (active); in test [5], 1 µM (active). Further, the Potency entry in test [4] and in test [2] was “inactive” throughout.
Take `Nc1cc(C(F)(F)F)ccc1S`: the Potency in test [1] was 28.2 µM (active); in test [4], 15.5 µM (active); in test [2], 1.38 µM (active).
For the molecule `CCCCCCCCCCCCCCCC[n+]1ccccc1`, the Potency entry in test [5] was “inactive”.
As for `O=C(COCCOCCOCC(=O)Nc1c(I)cc(I)c(C(=O)O)c1I)Nc1c(I)cc(I)c(C(=O)O)c1I`, the Potency result in test [3], in test [4] and in test [2] was “inactive” in each case.
Consider `CN1CC[C@H](c2c(O)cc(O)c3c(=O)cc(-c4ccccc4Cl)oc23)[C@H](O)C1`, for which the Potency result in test [5] and in test [2] was “inactive” in each case. For the same molecule, the Potency in test [4] is 12.3 µM (active).
`CSc1ccc(/C=C2/C(C)=C(CC(=O)O)c3cc(F)ccc32)cc1`: the Potency result in test [2] was “inactive”.
Consider `CC(C)NCCCC1(C(N)=O)c2ccccc2-c2ccccc21`, for which the Potency entry in test [3] was “inactive”. Besides, the Potency in test [4] was 3.89 µM (active).
Consider `CC(C)(C)C(O)/C=C/c1ccc2c(c1)OCO2` (stereo unspecified), for which the Potency result in test [3] was “inactive”. Moreover, the values for the Potency in test [4] and in test [2] were 11 µM (active) and 3.09 µM (active), respectively.
In the case of `CO/N=C(/C(=O)N[C@@H]1C(=O)N2C(C(=O)O)=C(Cn3nnc(C)n3)CS[C@H]12)c1csc(N)n1`, the Potency entry in test [5], in test [3], in test [4] and in test [2] was “inactive” in each case.
In the case of `O=C1Nc2ccccc2C1(c1ccc(O)cc1)c1ccc(O)cc1`, the Potency entry in test [1] is “inactive”. For the same molecule, the Potency in test [4] is 19.5 µM (active); in test [2], 4.36 µM (active).
With `O=C(CCC1CCN(Cc2ccccc2)CC1)c1ccc2c(c1)NCCCC2`, the Potency entry in test [1] and in test [2] was “inactive” throughout. Also, the Potency in test [4] was 9.77 µM (active).
As for `C[C@H]1C[C@@H]2[C@H]([C@@H](O)C[C@@]3(C)[C@H]2CC[C@]3(O)C(=O)CO)[C@@]2(C)C=CC(=O)C=C12`, the Potency result in test [5] and in test [3] was “inactive” each time.
As to `O=C(c1cc(O)c(O)c(O)c1)c1ccc(O)c(O)c1O`, the Potency entry in test [3] and in test [2] was “inactive” in each case.
